RGS7-Gao reg = modulates binding of RGS7 to human Galphao; AID 1439; Multiplexed bead flow cytometry; actives lie on both sides; P09471; actives 0.35% (n = 220,000); binding response (% of control), % at 10 µM; in the data active means binding response below about 49% or above about 150%; inconclusive means no clear call, values can overlap the other calls; inactive means in between;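 further: fluorescent Galphao held in activated GDP-AlF4 state binding bead-coupled RGS7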
Target sequence (P09471 whole entry, looked up): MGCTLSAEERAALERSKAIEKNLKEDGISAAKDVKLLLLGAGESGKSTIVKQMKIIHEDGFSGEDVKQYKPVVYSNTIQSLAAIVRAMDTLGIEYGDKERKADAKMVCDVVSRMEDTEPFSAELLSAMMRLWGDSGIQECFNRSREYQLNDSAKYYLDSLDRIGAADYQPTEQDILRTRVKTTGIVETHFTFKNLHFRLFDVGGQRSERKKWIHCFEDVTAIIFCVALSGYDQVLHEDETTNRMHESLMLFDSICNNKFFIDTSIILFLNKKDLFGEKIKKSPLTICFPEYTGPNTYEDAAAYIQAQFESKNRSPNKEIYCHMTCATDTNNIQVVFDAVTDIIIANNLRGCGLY
RGS16-Gao HTS = modulates binding between human RGS16 and Galphao; bead-based flow cytometry RGS16-Galphao binding, fluorescence; actives lie on both sides; O15492+P09471; actives 0.38% (n = 220,000); binding response (% of control), % at 10 µM;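 further: Galphao activated by GDP with aluminum fluoride before binding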
Avidin fluor = avidin bead compound fluorescence profile; Avidin beads, compound fluorescence 488/530 nm, flow cytometry; stronger effect = higher value; fluorescence (KMESF) at 10 µM; actives 0.38% (n = 220,000); AID 1775; in the data active means fluorescence above about 47
RGS8-Gao reg = human RGS8-Galphao interaction regulation. AID 1423. P09471. response (percent of control binding), % at 10 µM. actives 0.34% (n = 220,000). multiplexed bead flow cytometry, RGS8-Galphao binding; actives lie on both sides; in the data active means response below about 60% or above about 140%; inactive means in between;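 further: Galphao activated as the GDP aluminium fluoride complex binding bead-coupled RGS8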
RGS4-Gao reg = human RGS4-Galphao interaction regulation; AID 1415; Multiplexed bead flow cytometry, RGS4-Galphao binding; actives lie on both sides; actives 0.33% (n = 220,000); binding response (% of control), % at 10 µM; P09471; in the data active means binding response below about 49% or above about 150%; inactive means in between;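 further: fluorescent Galphao activated with aluminum fluoride binding bead-coupled RGS4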
GSH fluor = GSH bead compound fluorescence profile; GSH beads flow cytometry, compound fluorescence 488/530 nm; stronger effect = higher value; fluorescence (KMESF) at 10 µM; actives 0.25% (n = 190,000); AID 1776; in the data active means fluorescence above about 89;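 further: glutathione beads carrying GST-tagged Bcl family fusion proteins plus one bare bead set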
RGS-Gao = modulates binding between human RGS4 and Galphao; shares compounds with RGS16-Gao HTS; multiplexed bead flow cytometry, RGS–Galpha-o binding; RGS4–Galpha-o binding response, % at 10 µM; actives 99% (n = 1,600);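 further: fluorescently labeled Galpha-o bound to GDP with aluminium fluoride binding biotinylated RGS beads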
Target sequence (P09471 whole entry, looked up): as above
Target sequence (P49798 whole entry, looked up): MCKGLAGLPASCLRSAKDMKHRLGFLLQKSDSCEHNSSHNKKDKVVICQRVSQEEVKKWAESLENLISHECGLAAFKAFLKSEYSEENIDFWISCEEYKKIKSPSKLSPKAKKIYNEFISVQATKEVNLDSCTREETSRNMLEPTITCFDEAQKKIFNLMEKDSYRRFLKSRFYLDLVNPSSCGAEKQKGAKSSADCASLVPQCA
Biotin-avidin = counter-screen: compounds disrupting biotin binding to avidin beads. shares compounds with RGS16-Gao HTS. streptavidin beads, fluorescein-biotin binding, flow cytometry. inhibition, % at 10 µM. 1,700 tested, under 10 active. AID 1783;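 active means inhibition above 50%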;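 further: median green fluorescence of gated singlet beads compared with DMSO control wells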
RGS8-Gao confirm = confirmation of regulators of human RGS8-Galphao interaction; shares compounds with RGS16-Gao HTS; bead-based flow cytometry RGS8-Galphao binding, fluorescence; actives lie on both sides; binding response (% of control), % at 10 µM; actives 3% (n = 1,700); in the data active means binding response below about 72% or above about 130%; inactive means in between;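 further: Galphao activated as GDP AlF4 complex before binding bead RGS8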
RGS7-Gao confirm = confirmation of regulators of human RGS7-Galphao interaction. shares compounds with RGS16-Gao HTS. bead-based flow cytometry RGS7-Galphao binding; actives lie on both sides. response (percent of control binding), % at 10 µM. actives 7.8% (n = 1,700). AID 1837; in the data active means response below about 75% or above about 130%; inactive means in between;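 further: fluorescent Galphao activated with GDP and aluminum fluoride binding bead-coupled RGS7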
RGS16-Gao single = confirmation of regulators of human RGS16-Galphao interaction | shares compounds with RGS16-Gao HTS | bead-based flow cytometry, RGS16-Galphao binding; actives lie on both sides | response (% of control binding), % at 10 µM | actives 4% (n = 1,700); in the data active means response below about 74% or above about 130%; inactive means in between;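 further: Galphao activated as the GDP aluminium fluoride complex binding bead-coupled RGS16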
RGS4-Gao single = confirmation of regulators of human RGS4-Galphao interaction; binding response (% of control), % at 10 µM; RGS4-Galphao binding, multiplexed bead flow cytometry; actives lie on both sides; shares compounds with RGS16-Gao HTS; actives 4% (n = 1,700); in the data active means binding response below about 74% or above about 130%; inactive means in between
RGS19-Gao single = confirmation of regulators of human RGS19-Galphao interaction. shares compounds with RGS16-Gao HTS. bead-based flow cytometry RGS19-Galphao binding; actives lie on both sides. response (percent of control binding), % at 10 µM. actives 5% (n = 1,700). AID 1841; in the data active means response below about 50% or above about 160%; inactive means in between
Numbers stand for hits; . = inactive; ? = inconclusive; / = no result shown; [ ] = remark or other dose. Only some compounds are listed: those with a hit (about 1.2% of all), similar ones and a draw of the others. Unless noted, how the calls were made is not given here.

SMILES	RGS7-Gao reg	RGS16-Gao HTS	Avidin fluor	RGS8-Gao reg	RGS4-Gao reg	GSH fluor	RGS-Gao	Biotin-avidin	RGS8-Gao confirm	RGS7-Gao confirm	RGS16-Gao single	RGS4-Gao single	RGS19-Gao single
CCN1CCN(C(=O)Cn2nc(-c3ccc(Cl)cc3)ccc2=O)CC1	171.0[activator]	.	.	.	.	.	105.4	.	.	.	.	.	.
Cc1cccc(-n2ncc3c(N4CCOCC4)ncnc32)c1	.	.	.	58.9	.	.	64.7	.	.	.	.	.	.
CN(Cc1cn(C)nc1-c1ccccc1F)CC1CCCCO1 (stereo not drawn)	46.1	.	.	.	.	.	73.7	.	.	.	.	.	.
Cc1ccc(/C=N/NC(=O)c2ccc3nc[nH]c3c2)o1	?	.	128	.	156[activator]	/	/	.	.	.	.	.	.
COc1ccc(Cn2nnnc2C(c2cc3cc(C)ccc3[nH]c2=O)N2CCOCC2)cc1 (stereo not drawn)	.	.	.	.	.	.	/	/	/	/	/	/	/
O=C(CCN1CCOCC1)NNC(=O)/C(=C/c1ccccc1)NC(=O)c1ccccc1	.	.	.	.	43	.	/	.	.	.	.	.	.
CCOC(=O)N1CCN(C(=O)Cn2nc(-c3ccc(Cl)cc3)ccc2=O)CC1	.	.	.	.	.	.	/	/	/	/	/	/	/
Cc1ccc(CCNC(=O)CN(C)S(=O)(=O)c2ccc3c(c2)n(C)c(=O)c(=O)n3C)cc1	?	.	.	.	.	/	/	/	/	/	/	/	/
CC(=O)CC1=NC(C)(C)Cc2ccccc21	24	16	.	18	29	.	/	.	.	.	.	.	.
CCCCOCCCNC1=NCCCCC1	.	-11	.	.	.	.	87	/	/	/	/	/	/
CSCCC(NC(=O)C1CCCCC1)c1nc2ccccc2[nH]1 (stereo not drawn)	/	/	/	/	.	/	/	.	.	.	.	.	.
O=c1c2ccccc2sn1-c1cc(S(=O)(=O)N2CCOCC2)ccc1N1CCOCC1	.	0.6	.	48	.	.	99	/	/	/	/	/	/
CCOc1ccc(C(=O)NCC(=O)OCC(=O)Nc2ccc(C)c(S(=O)(=O)N(C)C)c2)cc1	?	.	.	.	.	.	/	/	/	/	/	/	/
CCCCC(CC)CNC(=O)c1ncn[nH]1 (stereo not drawn)	.	.	.	.	.	.	/	/	/	/	/	/	/
CCN(CC(=O)Nc1ccc2c(c1)OCCO2)c1ccc(S(=O)(=O)N2CCOCC2)cn1	.	-83	.	.	.	.	80	.	.	.	.	.	.
Cc1nn(-c2ccccc2)c(N)c1Sc1ccccc1[N+](=O)[O-]	.	.	.	.	.	.	/	/	/	/	/	/	/
O=C(CN1CCN(S(=O)(=O)c2ccccc2F)CC1)Nc1ccccc1C(=O)c1ccccc1	.	.	.	.	.	.	/	/	/	/	/	/	/
COc1ccc(S(=O)(=O)N2CCOCC2)cc1NC(=O)Cc1ccccc1Cl	.	.	.	.	.	.	/	/	/	/	/	/	/
Cc1onc(-c2ccccc2)c1CNS(=O)(=O)c1ccccc1	?	.	.	.	.	/	/	/	/	/	/	/	/
CCn1c(O)c(/C=N/N=C/c2ccccc2)c2ccc(C3=NNC(=O)CC3)cc21	/	/	/	/	/	.	/	.	.	.	.	.	.
Nn1c(SCc2cn3ccsc3n2)nnc1-c1ccncc1	.	.	.	.	.	266	/	/	/	/	/	/	/
O=S(=O)(O)c1nc2ccccc2n1Cc1ccccc1	.	.	.	.	.	.	/	/	/	/	/	/	/
Cc1cc(C)n2nc(S(=O)(=O)NC(C)(C)C)nc2n1	.	.	.	.	.	.	/	/	/	/	/	/	/
CC(=O)Nc1cc2cc(NS(=O)(=O)c3ccc(C)cc3)ccc2oc1=O	?	.	.	.	.	/	/	/	/	/	/	/	/
CC(=O)N(C1=C(Cl)C(=O)c2ccccc2C1=O)C1CCCCC1	?	3.0	.	54	.	/	87	/	/	/	/	/	/
SMILES	RGS7-Gao reg	RGS16-Gao HTS	Avidin fluor	RGS8-Gao reg	RGS4-Gao reg	GSH fluor	RGS-Gao	Biotin-avidin	RGS8-Gao confirm	RGS7-Gao confirm	RGS16-Gao single	RGS4-Gao single	RGS19-Gao single
Cc1ccc(S(=O)(=O)Nc2cccc3c2CCCC3)cc1	.	.	.	.	.	.	/	/	/	/	/	/	/
NC(=O)c1ccc(NC(=O)CN2CCN(c3ccc(Cl)cc3)CC2)cc1	34	.	.	36	38	.	/	.	.	.	.	.	.
CCCNS(=O)(=O)c1ccc(OCC(=O)N2CCOCC2)cc1	.	.	.	.	.	.	/	/	/	/	/	/	/
Fc1ccc(C(Nc2ccccn2)c2c[nH]c3ccccc23)cc1 (stereo not drawn)	.	.	.	140.5[activator]	.	.	124.5	.	.	.	.	.	.
COc1ccc(-c2ccc(SCC(=O)N3CCOCC3)nn2)cc1OC	/	/	/	/	/	.	/	.	.	.	.	.	.
Cc1c(Cl)cccc1NC(=S)N1CCN(Cc2ccccc2)CC1	.	.	.	.	.	.	/	.	.	.	.	.	.
COc1cc2c(cc1OC)CN(C(=S)NC(=O)c1ccccc1)CC2	.	.	.	.	.	.	/	/	/	/	/	/	/
Cc1cccc(-[n+]2c(C)cc(C)c3c(=O)[nH]c(=O)[nH]c32)c1	.	.	.	.	.	.	/	/	/	/	/	/	/
CC(=O)Nc1ccc(NC(=S)Nc2ccc(F)cc2)cc1	?	.	.	.	.	.	/	/	/	/	/	/	/
Cc1n[nH]c(=O)n1-c1ccc(OCc2ccccc2)cc1	.	.	.	.	.	.	/	/	/	/	/	/	/
CC(C)(C)NC(=O)NC(=O)CN1CCN(c2ncc(C(F)(F)F)cc2Cl)CC1	/	/	/	/	/	.	/	.	.	.	.	.	.
CC(=O)Nc1ccc(S(=O)(=O)NNC(=O)c2ccc(S(=O)(=O)N3CCCCC3)cc2)cc1	.	20	.	.	.	.	98	.	.	.	.	.	.
CS(=O)(=O)c1nc2ccccc2n1Cc1ccccc1	/	/	/	/	/	.	/	.	.	.	.	.	.
